Screening results (PubChem)
ERK AVP block: blocks ERK signaling stimulated by vasopressin; 72,000 compounds, 0.99% hits; HEK293-V1b, vasopressin-stimulated pERK AlphaScreen; Potency, µM (highest dose often 57.5 µM), without a hit: top-dose activity, negative = inhibition, actives largely listed as inhibitors; also: nearly all actives have a fitted effect of over 55% in size
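HEK293 cells stably expressing V1b receptor, preincubated 30 min at 37 °C with compound, then stimulated 5 min with 25 nM vasopressin. Phospho-ERK by AlphaScreen SureFire after 5 h RT; normalized to DMSO and vasopressin; AC50 by Hill fit.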
ALOX15 inhib: 15-hLO (ALOX15) enzyme inhibition | purified 15hLO-1, xylenol orange hydroperoxide absorbance | 74,000 compounds, 1.4% hits | AID 887 | Potency, µM (doses to about 57.1 µM), without a hit: top-dose activity change, negative = inhibition, actives largely listed as inhibitors | P16050; also: nearly all actives have a fitted effect of over 55% in size
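Hydroperoxide formed from arachidonic acid (50 uM) by purified human 15hLO-1 (40 nM) oxidizes ferrous iron, and the ferric-xylenol orange complex is read at 573 versus 405 nm. Compounds were preincubated 15 min; reaction ran 6 min at room temperature.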
Tau filament bind: tau filament binding. P10636. recombinant tau filaments, thioflavin S fluorescence, 15 h; filaments grown with octadecylsulfate alongside compound. Potency, µM (titrated, usually from 57.1 µM), without a hit: top-dose activity change, negative = inhibition. 71,000 compounds, 2% hits. AID 596;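 also: actives lower thioflavin S fluorescence by blocking filaments or displacing dye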
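Recombinant tau protein (human, 1 uM final) plus 30 uM ODS in HEPES pH 7.4 with NaCl, DTT and thioflavine S. Compound present from the start; fluorescence at 510 nm after 15 h, 37 C.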
FLuc inh: firefly luciferase inhibition; P08659; purified firefly luciferase, luminescence, 8 min; Potency, µM (titrated, usually from 57.1 µM), for inactives: top-dose activity change, negative = inhibition, most hits filed as inhibitors; 72,000 compounds, 2.2% hits; AID 411; also: nearly all actives have a fitted effect of over 40% in size
Target sequence (P08659 whole entry, looked up): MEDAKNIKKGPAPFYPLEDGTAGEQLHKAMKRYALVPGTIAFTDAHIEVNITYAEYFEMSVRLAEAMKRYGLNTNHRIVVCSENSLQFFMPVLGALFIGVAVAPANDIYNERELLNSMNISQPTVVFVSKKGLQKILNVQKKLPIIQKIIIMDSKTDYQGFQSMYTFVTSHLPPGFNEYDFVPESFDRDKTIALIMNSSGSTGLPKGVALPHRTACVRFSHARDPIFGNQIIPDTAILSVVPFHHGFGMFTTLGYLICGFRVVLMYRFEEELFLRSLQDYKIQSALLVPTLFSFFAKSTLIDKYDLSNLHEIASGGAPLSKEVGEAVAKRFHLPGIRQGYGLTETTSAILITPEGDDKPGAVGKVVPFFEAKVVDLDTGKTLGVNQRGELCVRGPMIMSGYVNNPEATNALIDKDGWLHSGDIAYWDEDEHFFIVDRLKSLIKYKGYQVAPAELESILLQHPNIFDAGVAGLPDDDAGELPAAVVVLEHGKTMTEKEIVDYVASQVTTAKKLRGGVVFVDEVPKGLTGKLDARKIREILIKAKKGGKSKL
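Here, luciferase activity is measured as luminescence following an 8 min room-temperature reaction at 10 uM ATP, pH 7.2. Every library sample is titrated.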
Pol III holo inh: DNA polymerase III holoenzyme inhibition | reconstituted DNA polymerase III holoenzyme replication, biochemical | Potency, µM (top dose mostly 57.1 µM), without a hit: at the highest dose activity change, negative = inhibition | 71,000 compounds, 0.25% hits | AID 603
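Reconstituted *E. coli* holoenzyme (0.35 nM Pol III, 1 nM beta, 154 nM SSB, 2 nM primase) was preincubated with compound for 15 min at RT. Synthesis on 1.4 nM ssM13Gori ran 35 min, then was stopped with PicoGreen/EDTA and read as dsDNA fluorescence.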
PK Bst: alters activity of Bacillus stearothermophilus pyruvate kinase. 51,000 compounds, 1.2% hits. Potency, µM. purified pyruvate kinase, luminescence ATP production; ribose 5-phosphate activator present at AC10; in the data active = potency below about 11 µM; inconclusive = mostly about 12 µM to 25 µM;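 the screen sought inhibitors and activators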;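 also: scaled between full activation by ribose 5 phosphate and full inhibition by luteolin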
* hit, by the source's call; i = inactive; ? = inconclusive; . = no result given; ! = not active in a repeat; [ ] = another dose, or the depositor's remark. Only some compounds are listed: those with a hit (about 6% of all), similar ones and a draw of the others. Unless noted, calls follow the shape of the dose curve; as a rule, active = well fitted curve in the direction sought with a large enough effect; inconclusive = small, poorly fitted or top-dose-only effect, or another doubt; inactive = no such curve, though single readings can be large; an effect the other way counts as inactive or inconclusive. Unless noted, % is scaled to controls: 0 for no effect and ±100 for the full control effect; potency is read from the fitted curve at half-maximal effect.

SMILES	ERK AVP block	ALOX15 inhib	Tau filament bind	FLuc inh	Pol III holo inh	PK Bst
Oc1ccc(-c2csc(NCc3ccco3)n2)cc1	-9.6%	-20.6%	-10.6%	25.1µM*	1.0%	i
CC1(C)CC(=O)C2=C(C1)Oc1ncn(CCCO)c(=N)c1C2c1ccccc1 (configuration not stated)	-13.7%	-1.5%	21.8%	-1.0%	-3.5%	>57
O=c1c2ccccc2nc(-c2ccco2)n1Cc1ccccc1	-14.1%	-5.7%	0.8%	-7.8%	-4.0%	>57
COc1ccc(NC(=O)C2CCCNC2)cc1OCC(C)C (configuration not stated)	-0.6%	?	25.1µM*	0.7%	0.6%	.
COCn1c(-c2ccc(OC)c(OC)c2)nc2ccccc21	?	-1.5%[11.4 µM]	-2.8%[11.4 µM]	15.8µM*	-2.4%[11.4 µM]	.
O=C(O)C(S)[C@@H](S)C(=O)O (some centres not stated)	6.0%	7.94µM*	.	.	.	.
COc1ccc(S(=O)(=O)Nc2c(C(=O)O)[nH]c3ccccc23)c(OC)c1	0.2%	-2.1%	-9.0%	1.7%	-1.2%	>57
C[n+]1cc2c3c(ccc2c2ccc4cc5c(cc4c21)OCO5)OCO3	25.1µM*!	10µM*	?	12.6µM*	31.6µM*!	.
CCCCOc1ccc(N2C(=O)CC(N(O)c3ccccc3)C2=O)cc1 (configuration not stated)	-19.0%	-1.9%	-17.7%	0.4%	-6.8%	>57
COc1ccccc1C(=O)Nc1ccc2c(c1)nc1n2CCSC1	-6.0%	11.9%	-18.8%	5.01µM*	-13.8%	5.61*
Cc1ccc(-c2nc3cc(C)ccc3o2)cc1	-28.7%	3.8%	6.7%	0.398µM*	0.5%	.
Cc1ccc2oc(-c3ccc(NC(=O)CC(C)C)cc3)nc2c1	?	0.9%	58.6%	?	-0.9%	.
O=C(CN1C(=O)c2cccc3cccc1c23)Nc1ccc(S(=O)(=O)N2CCOCC2)cc1	8.7%	-1.1%	-9.9%	0.9%	-1.5%	10.5*
O=C1C2C(C(=O)N1c1ccncc1)C1C=CC2C12CC2 (configuration not stated)	-14.2%	9.9%	0.1%	-4.8%	0.9%	>57
COCCn1nnnc1CN(Cc1cc2cc(OC)c(OC)cc2[nH]c1=O)C1CCCC1	-10.9%	?	i	-1.3%	1.3%	>57
Cc1cc(C)c2c(=O)n(CC(=O)NCCCN3CCN(c4ccccc4F)CC3)sc2n1	?	?	?	12.6µM*	-3.1%	.
O=C(Nc1ccc2c(c1)OCCO2)c1ccccc1F	-20.3%	-9.8%[11.4 µM]	?	5.01µM*	-1.0%[11.4 µM]	.
Cc1cc(/C=N/n2cnnc2)c(C)n1-c1ccc(OCc2ccccc2F)cc1	?	5.3%[11.4 µM]	7.0%[11.4 µM]	2.0%	-3.1%[11.4 µM]	.
COc1cccc2c1C(=O)c1c(O)c3c(c(O)c1C2=O)C[C@](O)(C(C)=O)C[C@H]3O[C@@H]1C[C@H](N)[C@H](O)[C@H](C)O1	-0.1%[25.7 µM]	7.1%[25.6 µM]	1.58µM*	-6.6%[25.5 µM]	2µM*	.
Cc1cc(C(=O)Nc2nc3ccc(S(C)(=O)=O)cc3s2)c(C)o1	-4.5%	-3.4%	55.1%	2µM*	-5.8%	.
N#Cc1cccc(NC(=O)N2CCCC3(CCN(C(=O)c4cnccn4)CC3)C2)c1	-5.4%	9.5%	-6.4%	-1.3%[11.4 µM]	2.2%	.
O=C(Nc1ccc2nn(-c3ccccc3)nc2c1)c1ccc(Br)o1	14.7%	-16.3%	i	2.2%	-11.5%	>57
COc1cccc(Nc2ncc3nc(-c4cn(C)c5ccccc45)c(=O)n(CCC#N)c3n2)c1	-13.8%	-20.8%	159.3%	-2.3%[11.4 µM]	-0.7%	.
C[N+]1(C)CC[C@@H](OC(=O)[C@@](O)(c2ccccc2)C2CCCC2)C1	18.0%[25.7 µM]	16.5%[25.6 µM]	-1.9%[25.6 µM]	-4.5%[25.5 µM]	-5.4%[25.6 µM]	.
Cc1cc2c(nc1C)CCCN2CC(O)CN1CCCc2nc(C)c(C)cc21	25.3%[11.5 µM]	9.8%[11.4 µM]	.	-0.5%[11.4 µM]	.	.
SMILES	ERK AVP block	ALOX15 inhib	Tau filament bind	FLuc inh	Pol III holo inh	PK Bst
CO[C@H]1COC(=O)[C@H](C)NC(=O)C/C=C\[C@@H](C)[C@H](OC)COC(=O)C/C=C\[C@@H]1C	5.4%[11.5 µM]	4.7%[11.4 µM]	.	1.5%[11.4 µM]	.	.
COC(=O)c1ccccc1NC(=O)c1ccc(F)cc1	11.6%	17.1%[25.6 µM]	?	2.1%	-1.9%	.
COC(=O)Cc1c(C)nc2nc(-c3ccccc3)[nH]n2c1=O	-26.1%	-17.4%	?	25.1µM*	8.7%	.
N#Cc1cccc(-c2cncnc2NCc2cccs2)c1	6.4%	4.2%	-9.4%	-1.8%[2.29 µM]	-2.5%	.
COC(=O)C1=C(C)NC(=O)CC1c1ccccc1F (configuration not stated)	-13.7%	7.9%	2.1%	-0.2%	3.4%	.
c1coc(C2Nc3cccc4cccc(c34)N2)c1	?	1.58µM*	6.31µM*	-16.3%	3.98µM*	.
Cn1c(=O)c(-c2cccc(F)c2)nc2cncnc21	-24.5%	4.6%	0.4%	3.0%[11.4 µM]	1.3%	.
COCCN1CCn2c(nc3cc(NC(=O)NC4CCCCC4)ccc32)C1	-2.1%	-22.6%	25.1µM*	-17.5%	-6.0%	>57
CCOC(=O)c1nn(-c2ccccc2)c(=O)c2c(N)scc12	-9.3%	5.01µM*	-20.2%	-11.7%	-3.2%	.
COC(=O)c1cc(CSc2nnc(-c3ccccc3)c(-c3ccccc3)n2)oc1C	6.9%	9.1%	15.8µM*	-1.0%	-3.1%	>57
O=S(=O)(c1ccccc1)N1CCC2(CC1)CN(c1ccccn1)C2	10.9%	4.5%	-5.9%	-0.1%[11.4 µM]	-4.0%	.
COc1ccc(NS(=O)(=O)c2cccc3cccnc23)cc1	21.0%	-9.3%	-11.9%	-3.0%	0.2%	2.61*
Cc1cc(C(=O)COC(=O)C2COc3ccccc3O2)c(C)n1CC1CCCO1 (configuration not stated)	22.0%	-9.0%	-5.9%	15.8µM*	8.8%	i
CC(C)(C)OC(=O)NCCCCCc1nnc(SCC(=O)Nc2cccc(Cl)c2)o1	25.1µM*	-13.2%	-0.3%	-4.1%	-0.3%	>57
O=C(c1ccco1)N1CCC2(CCCN(c3ccncc3)C2)CC1	-1.1%	12.2%	2.7%	0.6%[11.4 µM]	0.4%	.
Cc1ccc(C(=O)O[C@@H](C(=O)O)[C@@H](OC(=O)c2ccc(C)cc2)C(=O)O)cc1 (tested in a mixture with another compound)	15.0%	17.6%	7.0%	-3.5%	-2.8%	.
CCOC(=O)c1c(N)sc2c1CCCC2	?	?	10.5%	-0.2%	-8.1%	>57
CCCCC=O	-1.8%	0.9%	8.4%	.	-0.8%	.
